# From the supplement of paper PMC4022240
# ± gives the standard deviation.
# Molecular target: T1, HaloTag-ATRX ADD domain (163-292)
# T1 chain: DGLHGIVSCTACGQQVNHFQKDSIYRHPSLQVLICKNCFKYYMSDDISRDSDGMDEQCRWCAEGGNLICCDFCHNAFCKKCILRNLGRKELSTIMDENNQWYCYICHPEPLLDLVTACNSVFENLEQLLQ
# Test: peptide microarray binding signal (635 nm), min-max normalized on array (fraction of array maximum); higher = stronger binding
# Conditions: peptide region: Unmod H3 variant; binder concentration: 50 nM
# Outline: (§1)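 Histone 13-mer peptide–cellulose conjugates were printed in triplicate on nitrocellulose with a Cy3 tracer, then blocked overnight at 4°C. Arrays were probed for 1 h at 4°C with biotin-labelled HaloTag reader fusions (10 nM to 1 μM) plus streptavidin-Alexa Fluor 647, or with rabbit histone antibodies (1:10,000 to 1:2,000) plus anti-rabbit Alexa 647. An Axon GenePix 4000B scanned 635 nm for signal and 532 nm for misprints. Binding signal is the triplicate-spot mean intensity, min-max scaled per library.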
row,Binder,peptide microarray binding signal
1,QDFKTDLRFQSSA [Unmod H3 variant Q D F K T D L R F Q S S A],0.00483 ± 6.5e-05
2,RKSAPATGGVKKP [Unmod H3 variant R K S A P A T G G V K K P],0.00398 ± 4.1e-05
3,ATGGVKKPHRYRP [Unmod H3 variant A T G G V K K P H R Y R P],0.00552 ± 0.0011
4,VREIAQDFKTDLR [Unmod H3 variant V R E I A Q D F K T D L R],0.00495 ± 9.5e-05

# Same assay, conditions: peptide region: Unmod H3 variant; binder concentration: 500 nM
row,Binder,peptide microarray binding signal
1,QDFKTDLRFQSSA [Unmod H3 variant Q D F K T D L R F Q S S A],0.011 ± 0.00018
2,RKSAPATGGVKKP [Unmod H3 variant R K S A P A T G G V K K P],0.0111 ± 0.0002
3,ATGGVKKPHRYRP [Unmod H3 variant A T G G V K K P H R Y R P],0.00938 ± 0.0008
4,VREIAQDFKTDLR [Unmod H3 variant V R E I A Q D F K T D L R],0.0115 ± 0.00061

# Molecular target: HaloTag-ING2 PHD (mouse Ing2 200-280)
# Test: as above
# Conditions: peptide region: Unmod H3 variant; binder concentration: 10 nM
# Outline: as §1
row,Binder,peptide microarray binding signal
1,QDFKTDLRFQSSA [Unmod H3 variant Q D F K T D L R F Q S S A],0.00973 ± 0.00021
2,RKSAPATGGVKKP [Unmod H3 variant R K S A P A T G G V K K P],0.008 ± 0.00021
3,ATGGVKKPHRYRP [Unmod H3 variant A T G G V K K P H R Y R P],0.00537 ± 0.00055
4,VREIAQDFKTDLR [Unmod H3 variant V R E I A Q D F K T D L R],0.00853 ± 0.00018

# Same assay, conditions: peptide region: Unmod H3 variant; binder concentration: 100 nM
row,Binder,peptide microarray binding signal
1,QDFKTDLRFQSSA [Unmod H3 variant Q D F K T D L R F Q S S A],0.0168 ± 0.0012
2,RKSAPATGGVKKP [Unmod H3 variant R K S A P A T G G V K K P],0.021 ± 0.00036
3,ATGGVKKPHRYRP [Unmod H3 variant A T G G V K K P H R Y R P],0.0186 ± 0.0068
4,VREIAQDFKTDLR [Unmod H3 variant V R E I A Q D F K T D L R],0.0134 ± 0.00073

# Molecular target: anti-H3K4me3 antibody ab8580
# Test: as above
# Conditions: peptide region: Unmod H3 variant; binder concentration: 1:2,000 dilution
# Outline: as §1
row,Binder,peptide microarray binding signal
1,QDFKTDLRFQSSA [Unmod H3 variant Q D F K T D L R F Q S S A],0.00276 ± 8.1e-05
2,RKSAPATGGVKKP [Unmod H3 variant R K S A P A T G G V K K P],0.000831 ± 5.9e-05
3,ATGGVKKPHRYRP [Unmod H3 variant A T G G V K K P H R Y R P],0.000585 ± 3.7e-05
4,VREIAQDFKTDLR [Unmod H3 variant V R E I A Q D F K T D L R],0.00247 ± 5.5e-05

# Same assay, conditions: peptide region: Unmod H3 variant; binder concentration: 1:10,000 dilution
row,Binder,peptide microarray binding signal
1,QDFKTDLRFQSSA [Unmod H3 variant Q D F K T D L R F Q S S A],0.00542 ± 0.0011
2,RKSAPATGGVKKP [Unmod H3 variant R K S A P A T G G V K K P],0.001312 ± 1.3e-05
3,ATGGVKKPHRYRP [Unmod H3 variant A T G G V K K P H R Y R P],0.000456 ± 1.3e-05
4,VREIAQDFKTDLR [Unmod H3 variant V R E I A Q D F K T D L R],0.00474 ± 0.00018

# Molecular target: anti-H3K9me3 antibody ab8898
# Test: as above
# Conditions: peptide region: Unmod H3 variant; binder concentration: 1:2,000 dilution
# Outline: as §1
row,Binder,peptide microarray binding signal
1,QDFKTDLRFQSSA [Unmod H3 variant Q D F K T D L R F Q S S A],0.00157 ± 6.5e-05
2,RKSAPATGGVKKP [Unmod H3 variant R K S A P A T G G V K K P],0.000529 ± 1.3e-05
3,ATGGVKKPHRYRP [Unmod H3 variant A T G G V K K P H R Y R P],0.000227 ± 7.1e-06
4,VREIAQDFKTDLR [Unmod H3 variant V R E I A Q D F K T D L R],0.00248 ± 0.00019

# Same assay, conditions: peptide region: Unmod H3 variant; binder concentration: 1:10,000 dilution
row,Binder,peptide microarray binding signal
1,QDFKTDLRFQSSA [Unmod H3 variant Q D F K T D L R F Q S S A],0.00202 ± 3.2e-05
2,RKSAPATGGVKKP [Unmod H3 variant R K S A P A T G G V K K P],0.000692 ± 7.3e-06
3,ATGGVKKPHRYRP [Unmod H3 variant A T G G V K K P H R Y R P],0.000461 ± 8.7e-06
4,VREIAQDFKTDLR [Unmod H3 variant V R E I A Q D F K T D L R],0.00259 ± 9.2e-05

# Molecular target: T1, HaloTag-ATRX ADD domain (163-292)
# Test: as above
# Conditions: peptide region: Unmod H2B variant; binder concentration: 50 nM
# Outline: as §1
row,Binder,peptide microarray binding signal
1,EGTKAVTKYTSSK [Unmod H2B variant E G T K A V T K Y T S S K],0.00473 ± 0.00015

# Same assay, conditions: peptide region: Unmod H2B variant; binder concentration: 500 nM
row,Binder,peptide microarray binding signal
1,EGTKAVTKYTSSK [Unmod H2B variant E G T K A V T K Y T S S K],0.00681 ± 0.00052

# Molecular target: HaloTag-ING2 PHD (mouse Ing2 200-280)
# Test: as above
# Conditions: peptide region: Unmod H2B variant; binder concentration: 10 nM
# Outline: as §1
row,Binder,peptide microarray binding signal
1,EGTKAVTKYTSSK [Unmod H2B variant E G T K A V T K Y T S S K],0.00561 ± 0.00046

# Same assay, conditions: peptide region: Unmod H2B variant; binder concentration: 100 nM
row,Binder,peptide microarray binding signal
1,EGTKAVTKYTSSK [Unmod H2B variant E G T K A V T K Y T S S K],0.01276 ± 6.8e-05

# Molecular target: anti-H3K4me3 antibody ab8580
# Test: as above
# Conditions: peptide region: Unmod H2B variant; binder concentration: 1:2,000 dilution
# Outline: as §1
row,Binder,peptide microarray binding signal
1,EGTKAVTKYTSSK [Unmod H2B variant E G T K A V T K Y T S S K],0.00121 ± 0.00013

# Same assay, conditions: peptide region: Unmod H2B variant; binder concentration: 1:10,000 dilution
row,Binder,peptide microarray binding signal
1,EGTKAVTKYTSSK [Unmod H2B variant E G T K A V T K Y T S S K],0.001712 ± 1.6e-05

# Molecular target: anti-H3K9me3 antibody ab8898
# Test: as above
# Conditions: peptide region: Unmod H2B variant; binder concentration: 1:2,000 dilution
# Outline: as §1
row,Binder,peptide microarray binding signal
1,EGTKAVTKYTSSK [Unmod H2B variant E G T K A V T K Y T S S K],0.000468 ± 9e-06

# Same assay, conditions: peptide region: Unmod H2B variant; binder concentration: 1:10,000 dilution
row,Binder,peptide microarray binding signal
1,EGTKAVTKYTSSK [Unmod H2B variant E G T K A V T K Y T S S K],0.000923 ± 9.6e-06
